In the supplement of paper PMC11732987, “Enantioselective OTUD7B fragment discovery through chemoproteomics screening and high-throughput optimisation” (Communications Chemistry, 2025):

Legend:
Assay in all cases: log2 ratio of Biotin-Ahx-Ub-VS probe labelling (fragment/DMSO); higher = less target engagement (more negative = stronger competition), active = hit call of the paper (q ≤ 0.05, log2 ratio ≤ -1)
Conditions in all cases: compound concentration: 200 uM; treatment time: 3 h
USP34 = USP34 (UniProt Q70CQ2)
Sequence of USP34 (Q70CQ2 whole entry, the tested form may be a part): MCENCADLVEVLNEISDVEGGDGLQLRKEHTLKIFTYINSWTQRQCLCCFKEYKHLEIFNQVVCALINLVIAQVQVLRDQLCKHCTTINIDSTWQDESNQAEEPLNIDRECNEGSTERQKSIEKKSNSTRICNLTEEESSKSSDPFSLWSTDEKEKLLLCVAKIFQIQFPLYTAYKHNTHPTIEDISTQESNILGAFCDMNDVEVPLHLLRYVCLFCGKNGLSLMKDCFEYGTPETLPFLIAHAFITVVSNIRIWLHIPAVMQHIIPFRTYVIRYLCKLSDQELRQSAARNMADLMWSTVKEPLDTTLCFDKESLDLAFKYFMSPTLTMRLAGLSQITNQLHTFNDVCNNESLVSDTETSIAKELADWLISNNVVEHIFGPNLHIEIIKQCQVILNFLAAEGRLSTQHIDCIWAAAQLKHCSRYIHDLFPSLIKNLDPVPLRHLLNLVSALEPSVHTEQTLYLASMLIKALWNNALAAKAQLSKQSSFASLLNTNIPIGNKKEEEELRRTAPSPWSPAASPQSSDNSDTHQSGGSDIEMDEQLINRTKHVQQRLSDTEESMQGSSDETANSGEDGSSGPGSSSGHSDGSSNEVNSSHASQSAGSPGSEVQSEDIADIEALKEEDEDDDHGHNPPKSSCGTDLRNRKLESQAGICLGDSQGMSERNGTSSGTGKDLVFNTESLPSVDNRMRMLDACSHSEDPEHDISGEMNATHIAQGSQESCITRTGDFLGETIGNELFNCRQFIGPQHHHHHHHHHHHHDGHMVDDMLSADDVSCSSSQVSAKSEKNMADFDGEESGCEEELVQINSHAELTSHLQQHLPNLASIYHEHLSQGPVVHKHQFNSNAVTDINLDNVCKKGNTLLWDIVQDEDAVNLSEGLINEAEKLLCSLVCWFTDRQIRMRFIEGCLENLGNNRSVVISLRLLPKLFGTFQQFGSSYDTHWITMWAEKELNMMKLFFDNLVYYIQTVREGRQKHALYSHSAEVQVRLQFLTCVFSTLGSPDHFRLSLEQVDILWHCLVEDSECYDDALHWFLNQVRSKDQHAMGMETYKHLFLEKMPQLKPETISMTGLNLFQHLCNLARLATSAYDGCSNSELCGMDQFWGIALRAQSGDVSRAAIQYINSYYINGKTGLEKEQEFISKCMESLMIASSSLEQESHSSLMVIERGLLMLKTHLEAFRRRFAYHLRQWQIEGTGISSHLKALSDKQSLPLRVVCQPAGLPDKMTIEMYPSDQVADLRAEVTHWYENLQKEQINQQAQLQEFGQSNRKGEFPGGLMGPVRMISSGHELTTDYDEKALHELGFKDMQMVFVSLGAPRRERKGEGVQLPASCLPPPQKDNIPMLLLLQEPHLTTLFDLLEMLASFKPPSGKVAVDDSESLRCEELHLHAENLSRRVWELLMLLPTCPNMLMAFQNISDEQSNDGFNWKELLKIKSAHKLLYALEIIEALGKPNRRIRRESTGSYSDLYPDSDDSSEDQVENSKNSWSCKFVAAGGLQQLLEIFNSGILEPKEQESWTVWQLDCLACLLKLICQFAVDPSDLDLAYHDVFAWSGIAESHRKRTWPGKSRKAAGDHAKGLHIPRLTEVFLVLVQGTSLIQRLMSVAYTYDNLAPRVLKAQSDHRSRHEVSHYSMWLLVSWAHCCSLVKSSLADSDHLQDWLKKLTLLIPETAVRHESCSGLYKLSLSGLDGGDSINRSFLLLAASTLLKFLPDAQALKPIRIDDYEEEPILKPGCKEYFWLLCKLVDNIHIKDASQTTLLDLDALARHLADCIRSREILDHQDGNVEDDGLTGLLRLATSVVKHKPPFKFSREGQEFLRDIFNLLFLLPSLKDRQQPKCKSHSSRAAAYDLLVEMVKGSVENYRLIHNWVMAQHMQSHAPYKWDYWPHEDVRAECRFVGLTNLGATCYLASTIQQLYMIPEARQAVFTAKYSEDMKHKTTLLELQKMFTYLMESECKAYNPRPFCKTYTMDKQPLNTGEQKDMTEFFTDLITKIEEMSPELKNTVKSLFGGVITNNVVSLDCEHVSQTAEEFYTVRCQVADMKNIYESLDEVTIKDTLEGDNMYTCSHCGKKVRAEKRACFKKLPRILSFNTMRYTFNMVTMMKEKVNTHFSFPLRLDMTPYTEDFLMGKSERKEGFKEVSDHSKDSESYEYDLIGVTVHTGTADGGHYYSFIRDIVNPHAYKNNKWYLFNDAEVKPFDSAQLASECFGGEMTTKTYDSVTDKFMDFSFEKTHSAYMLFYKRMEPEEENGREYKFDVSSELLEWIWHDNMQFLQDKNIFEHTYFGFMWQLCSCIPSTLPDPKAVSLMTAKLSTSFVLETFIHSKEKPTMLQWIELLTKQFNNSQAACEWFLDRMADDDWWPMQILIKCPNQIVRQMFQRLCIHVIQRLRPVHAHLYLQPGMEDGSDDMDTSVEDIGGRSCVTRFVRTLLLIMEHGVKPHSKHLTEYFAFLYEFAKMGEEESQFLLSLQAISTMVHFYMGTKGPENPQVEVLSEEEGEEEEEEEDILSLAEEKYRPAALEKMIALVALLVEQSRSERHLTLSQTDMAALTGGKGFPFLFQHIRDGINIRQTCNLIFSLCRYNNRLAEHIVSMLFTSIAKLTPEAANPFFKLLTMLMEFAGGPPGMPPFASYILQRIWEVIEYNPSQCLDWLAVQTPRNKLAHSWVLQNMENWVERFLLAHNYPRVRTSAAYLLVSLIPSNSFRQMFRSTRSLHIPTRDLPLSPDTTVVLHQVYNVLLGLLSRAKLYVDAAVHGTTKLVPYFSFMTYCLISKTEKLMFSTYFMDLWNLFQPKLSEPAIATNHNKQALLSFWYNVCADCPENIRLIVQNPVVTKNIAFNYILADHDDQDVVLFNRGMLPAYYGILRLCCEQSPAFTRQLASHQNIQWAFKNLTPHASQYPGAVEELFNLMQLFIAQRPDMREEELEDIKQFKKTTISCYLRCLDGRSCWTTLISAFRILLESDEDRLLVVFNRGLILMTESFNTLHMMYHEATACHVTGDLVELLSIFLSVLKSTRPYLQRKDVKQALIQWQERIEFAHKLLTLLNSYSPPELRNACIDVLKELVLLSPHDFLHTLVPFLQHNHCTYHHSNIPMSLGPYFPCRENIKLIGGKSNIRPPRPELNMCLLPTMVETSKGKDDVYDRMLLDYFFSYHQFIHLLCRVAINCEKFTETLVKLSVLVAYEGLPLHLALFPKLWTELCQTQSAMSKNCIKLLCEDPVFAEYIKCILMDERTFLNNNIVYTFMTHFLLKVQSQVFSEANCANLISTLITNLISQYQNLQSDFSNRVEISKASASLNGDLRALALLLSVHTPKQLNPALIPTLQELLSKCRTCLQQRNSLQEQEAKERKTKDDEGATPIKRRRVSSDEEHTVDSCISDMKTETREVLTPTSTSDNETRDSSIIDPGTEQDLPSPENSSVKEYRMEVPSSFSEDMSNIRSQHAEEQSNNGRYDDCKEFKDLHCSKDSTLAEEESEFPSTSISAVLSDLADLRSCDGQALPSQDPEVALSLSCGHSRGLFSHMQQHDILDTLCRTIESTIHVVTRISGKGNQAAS
Procedure, shortened: (§1)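 Each value is an average log2 ratio of fragment to vehicle, tested by unpaired t-test. The underlying Spectronaut label-free quantities were global-median-normalised, and only proteins with ≥2 unique peptides were included. Triplicate HEK293T lysate samples (495 µg) were exposed to fragment at 200 µM or vehicle for 3 h, then to Biotin-Ahx-Ub-VS at 0.5 µM final for 1 h, before NeutrAvidin enrichment of labelled DUBs, LysC and trypsin digestion, and diaPASEF LC-MS/MS.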

USP36 = target: T1, USP36 (UniProt Q9P275)
T1 sequence (whole entry): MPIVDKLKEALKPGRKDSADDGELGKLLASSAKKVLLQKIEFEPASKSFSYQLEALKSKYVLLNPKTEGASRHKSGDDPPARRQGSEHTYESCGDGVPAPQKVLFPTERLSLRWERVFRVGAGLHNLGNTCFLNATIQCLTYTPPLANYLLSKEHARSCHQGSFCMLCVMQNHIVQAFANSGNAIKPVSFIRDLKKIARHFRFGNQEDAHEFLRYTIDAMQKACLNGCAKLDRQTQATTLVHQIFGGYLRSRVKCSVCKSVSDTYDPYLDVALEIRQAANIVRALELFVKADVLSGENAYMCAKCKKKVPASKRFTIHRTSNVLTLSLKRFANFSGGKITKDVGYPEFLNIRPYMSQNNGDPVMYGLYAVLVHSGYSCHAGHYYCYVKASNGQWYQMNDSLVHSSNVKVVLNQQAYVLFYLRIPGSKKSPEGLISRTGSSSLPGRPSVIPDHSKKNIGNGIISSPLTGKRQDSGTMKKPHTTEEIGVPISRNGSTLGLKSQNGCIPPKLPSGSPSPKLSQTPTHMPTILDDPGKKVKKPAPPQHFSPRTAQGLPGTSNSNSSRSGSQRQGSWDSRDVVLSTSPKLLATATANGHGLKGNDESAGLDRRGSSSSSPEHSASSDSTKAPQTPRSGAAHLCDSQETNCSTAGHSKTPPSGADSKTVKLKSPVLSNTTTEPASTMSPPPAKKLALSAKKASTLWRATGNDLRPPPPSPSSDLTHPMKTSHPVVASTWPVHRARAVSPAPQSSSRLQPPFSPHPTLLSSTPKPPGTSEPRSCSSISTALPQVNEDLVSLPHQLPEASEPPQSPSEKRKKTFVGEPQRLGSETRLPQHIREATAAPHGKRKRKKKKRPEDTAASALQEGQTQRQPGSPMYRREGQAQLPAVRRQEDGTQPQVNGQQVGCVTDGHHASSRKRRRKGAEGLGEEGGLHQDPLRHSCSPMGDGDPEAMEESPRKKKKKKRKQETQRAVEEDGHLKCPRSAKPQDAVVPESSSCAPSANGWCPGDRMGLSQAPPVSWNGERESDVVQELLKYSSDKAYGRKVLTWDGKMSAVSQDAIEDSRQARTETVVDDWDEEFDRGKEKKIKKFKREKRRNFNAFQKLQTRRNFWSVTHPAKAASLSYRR
Procedure, shortened: as §1

USP38 = target: T2, USP38 (UniProt Q8NB14)
T2 sequence (whole entry): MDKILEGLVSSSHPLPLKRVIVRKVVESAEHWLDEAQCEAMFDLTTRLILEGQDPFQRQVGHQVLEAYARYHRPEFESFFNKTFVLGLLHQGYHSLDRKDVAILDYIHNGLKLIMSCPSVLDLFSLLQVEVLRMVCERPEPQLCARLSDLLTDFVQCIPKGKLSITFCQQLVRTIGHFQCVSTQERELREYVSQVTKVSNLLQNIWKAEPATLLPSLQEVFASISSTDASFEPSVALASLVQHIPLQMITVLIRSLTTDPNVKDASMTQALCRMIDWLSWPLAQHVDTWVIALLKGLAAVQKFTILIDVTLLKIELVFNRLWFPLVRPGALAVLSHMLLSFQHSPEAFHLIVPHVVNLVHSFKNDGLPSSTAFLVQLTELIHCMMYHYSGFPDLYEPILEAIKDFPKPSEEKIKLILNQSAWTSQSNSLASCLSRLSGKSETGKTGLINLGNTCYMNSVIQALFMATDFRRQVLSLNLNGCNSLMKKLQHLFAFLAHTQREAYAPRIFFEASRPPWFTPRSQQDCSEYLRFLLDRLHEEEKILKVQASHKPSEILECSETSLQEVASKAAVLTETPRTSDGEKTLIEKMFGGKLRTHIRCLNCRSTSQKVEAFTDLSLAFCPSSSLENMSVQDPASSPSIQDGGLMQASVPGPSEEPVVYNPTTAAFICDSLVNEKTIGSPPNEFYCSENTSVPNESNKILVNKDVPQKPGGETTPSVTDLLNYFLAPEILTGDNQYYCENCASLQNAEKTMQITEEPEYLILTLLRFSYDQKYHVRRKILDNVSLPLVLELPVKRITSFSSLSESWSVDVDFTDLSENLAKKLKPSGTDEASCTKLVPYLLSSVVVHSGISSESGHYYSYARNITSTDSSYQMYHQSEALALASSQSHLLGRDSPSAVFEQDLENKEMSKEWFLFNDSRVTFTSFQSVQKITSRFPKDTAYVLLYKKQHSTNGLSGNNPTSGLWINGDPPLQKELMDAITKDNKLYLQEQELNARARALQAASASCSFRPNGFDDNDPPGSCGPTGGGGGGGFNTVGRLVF
Procedure, shortened: as §1

USP39 = target: T3, USP39 (UniProt Q53GS9)
T3 sequence (whole entry): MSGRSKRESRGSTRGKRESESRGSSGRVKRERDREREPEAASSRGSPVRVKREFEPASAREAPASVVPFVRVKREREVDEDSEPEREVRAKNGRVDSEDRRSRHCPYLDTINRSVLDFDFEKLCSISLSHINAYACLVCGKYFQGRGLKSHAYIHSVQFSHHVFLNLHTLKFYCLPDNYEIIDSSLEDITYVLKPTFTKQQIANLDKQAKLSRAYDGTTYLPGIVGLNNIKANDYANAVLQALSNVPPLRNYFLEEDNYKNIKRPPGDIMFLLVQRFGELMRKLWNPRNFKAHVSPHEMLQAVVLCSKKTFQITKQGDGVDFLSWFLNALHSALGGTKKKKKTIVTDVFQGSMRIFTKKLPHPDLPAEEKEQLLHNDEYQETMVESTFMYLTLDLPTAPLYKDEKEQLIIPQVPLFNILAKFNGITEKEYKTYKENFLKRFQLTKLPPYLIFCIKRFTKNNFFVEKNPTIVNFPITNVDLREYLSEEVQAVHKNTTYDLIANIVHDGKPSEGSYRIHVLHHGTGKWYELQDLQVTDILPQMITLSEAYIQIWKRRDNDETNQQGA
Procedure, shortened: as §1

USP4 = target: T4, USP4 (UniProt Q13107)
T4 sequence (whole entry): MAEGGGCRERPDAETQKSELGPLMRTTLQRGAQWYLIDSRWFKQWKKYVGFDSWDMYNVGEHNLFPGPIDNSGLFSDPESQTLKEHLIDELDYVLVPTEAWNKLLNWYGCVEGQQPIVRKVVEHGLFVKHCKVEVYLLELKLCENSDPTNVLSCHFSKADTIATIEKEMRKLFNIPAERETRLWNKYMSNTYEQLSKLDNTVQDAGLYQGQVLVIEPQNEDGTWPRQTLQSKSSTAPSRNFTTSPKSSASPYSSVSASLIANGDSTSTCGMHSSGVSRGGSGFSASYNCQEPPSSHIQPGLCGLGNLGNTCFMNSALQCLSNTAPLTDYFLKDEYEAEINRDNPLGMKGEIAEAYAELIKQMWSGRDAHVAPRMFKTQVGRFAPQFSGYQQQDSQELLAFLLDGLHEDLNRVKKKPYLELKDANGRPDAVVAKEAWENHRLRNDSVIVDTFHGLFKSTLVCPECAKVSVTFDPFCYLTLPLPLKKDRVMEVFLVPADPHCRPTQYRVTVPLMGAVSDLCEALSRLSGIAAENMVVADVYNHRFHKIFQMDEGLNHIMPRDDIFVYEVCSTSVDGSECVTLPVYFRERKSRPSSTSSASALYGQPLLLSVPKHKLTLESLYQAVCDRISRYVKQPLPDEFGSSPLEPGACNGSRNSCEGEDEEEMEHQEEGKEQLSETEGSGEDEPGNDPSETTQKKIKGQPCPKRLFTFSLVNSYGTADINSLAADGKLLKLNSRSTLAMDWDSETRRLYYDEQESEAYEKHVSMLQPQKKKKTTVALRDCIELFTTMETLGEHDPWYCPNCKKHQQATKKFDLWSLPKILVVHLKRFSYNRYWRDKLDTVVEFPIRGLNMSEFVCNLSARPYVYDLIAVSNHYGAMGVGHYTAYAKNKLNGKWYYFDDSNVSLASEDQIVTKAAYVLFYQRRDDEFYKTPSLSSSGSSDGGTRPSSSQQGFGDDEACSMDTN
Procedure, shortened: as §1

Measured: log2 ratio of Biotin-Ahx-Ub-VS probe labelling

COc1ccc(Cl)cc1NC(=O)CCl
inactive: USP34 -0.301 | USP36 -0.44 | USP38 -0.283 | USP39 0.264 | USP4 -0.469
